Test results: PubChem BioAssay (NCATS)
Records with an inconclusive call do not appear. Activity calls are given as the source filed them. Unless noted, the call rests on the fitted dose curve; in most records, active means well fitted curve in the direction sought with a large enough effect; inconclusive means small, poorly fitted or top-dose-only effect, or another doubt; inactive means no such curve, though single readings can be large; an effect the other way counts as inactive or inconclusive.

Columns and labels:
[1] = target: Lysosomal acid glucosylceramidase (Homo sapiens) (UniProt P04062); assay: Glucocerebrosidase-p2 (AID 348; in the data active means potency below about 10 µM; further: potency means the concentration at half of the fitted maximal effect); details: purified GBA, blue fluorogenic substrate, 40 min
Lysosomal acid glucosylceramidase (Homo sapiens), sequence (P04062 whole entry, looked up): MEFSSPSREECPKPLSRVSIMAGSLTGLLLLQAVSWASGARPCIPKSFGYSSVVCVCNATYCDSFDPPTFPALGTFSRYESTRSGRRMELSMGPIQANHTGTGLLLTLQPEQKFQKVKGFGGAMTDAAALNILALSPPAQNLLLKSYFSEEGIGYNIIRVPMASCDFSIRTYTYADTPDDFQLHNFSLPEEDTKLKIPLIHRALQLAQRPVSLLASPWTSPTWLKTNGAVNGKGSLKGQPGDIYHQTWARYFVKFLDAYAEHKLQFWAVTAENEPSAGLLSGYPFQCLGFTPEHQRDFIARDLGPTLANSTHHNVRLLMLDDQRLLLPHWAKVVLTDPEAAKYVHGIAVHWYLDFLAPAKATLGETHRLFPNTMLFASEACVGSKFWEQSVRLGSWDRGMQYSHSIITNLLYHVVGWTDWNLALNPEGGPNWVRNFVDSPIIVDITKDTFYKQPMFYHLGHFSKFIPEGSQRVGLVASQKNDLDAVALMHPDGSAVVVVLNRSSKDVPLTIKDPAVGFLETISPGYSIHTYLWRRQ
How it was run: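 Normal human glucocerebrosidase (0.2 nM) with blue fluorogenic substrate (80 uM final) in citrate/phosphate pH 5.9 with 10mM sodium taurocholate, 0.01% tween-20; 40 min RT, NaOH/glycine stop; fluorescence Ex 365/Em 440; AC50 from a titration from 0.6 nM upwards.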

[2] = NFAT Signaling Pathway (AID 444; active means well fitted curve in either direction with a large enough effect, not every such curve was filed as active;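 further: carbachol stimulus at about its EC50 of 1 µM final; on the % scale 0 is the no-effect control and ±100 the full control effect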); details: Jurkat NFAT-bla M1, carbachol, beta-lactamase ratio, 5 h; at 7.69 µM (top of the series) unless noted
How it was run: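 Jurkat cells with NFAT-driven β-lactamase reporter and co-expressed M1 receptor, stimulated with carbachol (final 1 uM, ~EC50), compound titration, 5 h at 37 °C. CCF4 loaded 1 h at RT; 460/530 nm ratio gave %activity and AC50.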

[3] = Stat Signaling Pathway (AID 446; active means well fitted curve in either direction with a large enough effect, not every such curve was filed as active;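 further: ME-180 cervical cancer cells given 40 pM IL-6 alongside compound; SIE-controlled beta-lactamase reporter measured as 460/530 nm FRET emission ratio; on the % scale 0 is the no-effect control and ±100 the full control effect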); details: ME-180 SIE beta-lactamase reporter, IL-6 stimulated, 5 h; at 7.69 µM (top of the series) unless noted
How it was run: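 FRET read-out (405 nm excitation, 460/530 nm emission) of a beta-lactamase reporter under a STAT-inducible element in ME-180 cervical carcinoma cells. Cells with compound receive 40 pM IL-6 for 5 h. Values are normalised to AC90 stimulation and AC90 JAK-inhibitor controls.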

[4] = target: Glucocorticoid receptor (Homo sapiens) (UniProt P04150); assay: GR-GFP Redistribution (AID 450;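 active means compounds whose dose series gives a full or clear partial fitted curve of increased nuclear translocation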; further: potency means the concentration at half of the fitted maximal effect); details: U2OS GR-GFP nuclear translocation, laser cytometry, 2 h
Glucocorticoid receptor (Homo sapiens), sequence (P04150 whole entry, looked up, the tested form may be a part): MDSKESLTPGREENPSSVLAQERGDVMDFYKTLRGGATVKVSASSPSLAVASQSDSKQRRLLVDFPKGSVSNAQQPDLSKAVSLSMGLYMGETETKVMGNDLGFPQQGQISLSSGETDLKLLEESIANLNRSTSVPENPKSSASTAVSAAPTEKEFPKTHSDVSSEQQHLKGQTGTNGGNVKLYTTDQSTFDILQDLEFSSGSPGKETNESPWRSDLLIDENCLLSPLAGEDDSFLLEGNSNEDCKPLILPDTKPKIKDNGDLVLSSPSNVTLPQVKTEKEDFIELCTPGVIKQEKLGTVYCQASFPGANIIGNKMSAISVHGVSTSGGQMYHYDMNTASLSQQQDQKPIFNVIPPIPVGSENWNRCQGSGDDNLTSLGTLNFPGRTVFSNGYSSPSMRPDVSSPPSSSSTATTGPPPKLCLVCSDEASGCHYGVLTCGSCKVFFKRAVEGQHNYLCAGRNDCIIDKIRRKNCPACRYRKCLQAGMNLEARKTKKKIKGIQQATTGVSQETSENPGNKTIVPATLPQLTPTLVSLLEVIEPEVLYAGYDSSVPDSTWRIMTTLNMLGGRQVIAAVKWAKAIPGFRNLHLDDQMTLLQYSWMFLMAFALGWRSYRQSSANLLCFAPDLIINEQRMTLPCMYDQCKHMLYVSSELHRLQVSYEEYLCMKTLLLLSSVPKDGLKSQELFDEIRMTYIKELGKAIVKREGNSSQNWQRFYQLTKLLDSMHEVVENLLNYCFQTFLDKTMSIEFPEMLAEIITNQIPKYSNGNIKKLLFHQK

[5] = target: Glucocorticoid receptor (Homo sapiens) (UniProt P04150); assay: GR-EFC Redistribution (AID 451; calls by dose curve; further: potency means the concentration at half of the fitted maximal effect); details: CHO-K1 GR-EFC translocation, beta-gal luminescence, 2 h
How it was run: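 CHO-K1 cells expressing nuclear EA and GR-ED fragments of b-gal; compounds titrated up to 46 uM final, 2 h at 37 C. GR nuclear translocation read as complemented b-gal luminescence after 1 h RT detection.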

[6] = target: Mitogen-activated protein kinase 10 (Mus musculus) (UniProt Q61831); assay: JNK3 AlphaScreen Assay (AID 530; active means well fitted curve in either direction with a large enough effect, not every such curve was filed as active;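 further: kinase came from lysate of stimulated human HepG2 cells; signal reports phosphorylation of biotinylated GST-cJun 1-79 at Ser73 with 10 µM ATP; on the % scale 0 is the no-effect control and ±100 the full control effect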)
How it was run: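 Activity was read by AlphaScreen after JNK3-containing HepG2 lysate (cytokine pre-activated) phosphorylated biotinylated GST-cJun with 10 uM ATP at room temperature. Phospho-Ser73 cJun antibody with Protein-A acceptor beads provided detection.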

[7] = target: Cytochrome P450 3A4 (Homo sapiens) (UniProt P08684); assay: qHTS Assay for Inhibitors and Substrates of Cytochrome P450 3A4 (AID 884); further: potency means the concentration at half of the fitted maximal effect; nearly all actives have a fitted effect of over 50% in size
Cytochrome P450 3A4 (Homo sapiens), sequence (P08684 whole entry, looked up): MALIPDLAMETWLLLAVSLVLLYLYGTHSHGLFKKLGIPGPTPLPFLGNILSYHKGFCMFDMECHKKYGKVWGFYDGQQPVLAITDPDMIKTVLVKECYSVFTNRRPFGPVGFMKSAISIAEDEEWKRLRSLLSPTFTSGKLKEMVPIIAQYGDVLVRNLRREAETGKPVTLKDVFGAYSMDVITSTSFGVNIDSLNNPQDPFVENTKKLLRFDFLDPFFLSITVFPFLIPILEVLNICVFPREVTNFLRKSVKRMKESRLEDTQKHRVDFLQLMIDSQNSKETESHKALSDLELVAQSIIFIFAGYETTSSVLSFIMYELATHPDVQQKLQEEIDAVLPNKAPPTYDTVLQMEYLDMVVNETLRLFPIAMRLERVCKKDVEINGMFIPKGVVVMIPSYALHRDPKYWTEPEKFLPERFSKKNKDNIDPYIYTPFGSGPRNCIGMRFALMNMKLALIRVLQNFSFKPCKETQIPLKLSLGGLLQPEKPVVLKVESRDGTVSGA
How it was run: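 Luminescent readout of luciferin produced by CYP3A4 (20 nM) dealkylation of Luciferin-PPXE, 25 uM (its KM). NADPH-driven reaction ran 60 min at RT after 10 min compound preincubation; data scaled to 57 uM ketoconazole as 100% inhibition.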

[8] = target: Cytochrome P450 3A4 (Homo sapiens) (UniProt P08684); assay: qHTS Assay for Activators of Cytochrome P450 3A4 (AID 885); further: nearly all actives have a fitted effect of over 65% in size
How it was run: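 Luminescent readout of luciferin formed from 25 uM Luciferin-PPXE (KM level) by 20 nM CYP3A4 in 200 mM KPO4, with 60 min NADPH-driven reaction at room temperature after 10 min compound exposure. Ketoconazole (57 uM) defined 100% inhibition.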

[9] = target: Cytochrome P450 2C19 (Homo sapiens) (UniProt P33261); assay: qHTS Assay for Inhibitors and Substrates of Cytochrome P450 2C19 (AID 899); further: potency means the concentration at half of the fitted maximal effect; nearly all actives have a fitted effect of over 60% in size
Cytochrome P450 2C19 (Homo sapiens), sequence (P33261 whole entry, looked up): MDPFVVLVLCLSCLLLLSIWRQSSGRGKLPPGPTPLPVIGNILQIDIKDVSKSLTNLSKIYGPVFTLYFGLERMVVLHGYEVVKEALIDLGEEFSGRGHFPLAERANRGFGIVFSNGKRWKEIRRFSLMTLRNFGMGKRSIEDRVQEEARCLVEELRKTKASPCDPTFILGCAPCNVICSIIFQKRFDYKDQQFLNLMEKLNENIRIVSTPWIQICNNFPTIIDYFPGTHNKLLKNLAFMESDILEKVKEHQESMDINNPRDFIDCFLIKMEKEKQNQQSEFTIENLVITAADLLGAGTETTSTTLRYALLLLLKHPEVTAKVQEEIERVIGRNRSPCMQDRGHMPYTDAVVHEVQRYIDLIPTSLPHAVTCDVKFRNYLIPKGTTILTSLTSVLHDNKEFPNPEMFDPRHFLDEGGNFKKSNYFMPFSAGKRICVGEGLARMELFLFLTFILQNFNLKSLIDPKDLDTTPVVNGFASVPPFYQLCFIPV
How it was run: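 Signal comes from luciferase acting on luciferin released by CYP2C19-mediated hydroxylation of Luciferin-H EGE, 10uM (KM). Assay mix: 5nM enzyme, 50mM KPO4; 60 min at 37C with NADPH regeneration. Data normalized against 57uM ketoconazole.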

[10] = qHTS Assay for Lipid Storage Modulators (AID 1519; calls by dose curve); details: Drosophila S3 cells, BODIPY lipid droplet/cell ratio, laser cytometry, cells loaded with oleic acid; for activity change, negative = inhibition: at 57.5 µM (top of the series)
How it was run: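 Cells seeded at 5,000 per well were treated with compounds over a concentration series and loaded with oleic acid (400 uM, as added). Lipid droplet fluorescence (488 nm excitation, 500-530 nm channel) was read by laser-scanning cytometry and normalized to 20 uM Triacsin C.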

[11] = target: Dual specificity protein kinase CLK4 (Homo sapiens) (UniProt Q9HAZ1); assay: qHTS Assay for Inhibitors of CDC-like Kinase 4 (ADP-FP Assay) (AID 1795); further: nearly all actives have a fitted effect of over 60% in size; further: potency means the concentration at half of the fitted maximal effect
Dual specificity protein kinase CLK4 (Homo sapiens), sequence (Q9HAZ1 whole entry, looked up): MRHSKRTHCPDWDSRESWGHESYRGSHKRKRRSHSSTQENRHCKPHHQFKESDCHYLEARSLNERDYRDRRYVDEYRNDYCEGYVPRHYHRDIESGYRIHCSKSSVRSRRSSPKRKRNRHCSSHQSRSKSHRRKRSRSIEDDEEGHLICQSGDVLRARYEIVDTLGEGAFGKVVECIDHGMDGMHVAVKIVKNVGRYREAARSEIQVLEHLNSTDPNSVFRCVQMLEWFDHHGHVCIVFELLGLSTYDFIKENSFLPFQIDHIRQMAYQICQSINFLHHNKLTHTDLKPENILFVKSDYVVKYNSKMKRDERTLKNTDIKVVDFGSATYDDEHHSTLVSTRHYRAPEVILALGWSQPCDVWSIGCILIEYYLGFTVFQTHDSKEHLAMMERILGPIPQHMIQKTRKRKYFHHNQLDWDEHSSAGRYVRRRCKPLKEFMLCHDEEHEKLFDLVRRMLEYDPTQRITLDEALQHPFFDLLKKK
How it was run: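 FP readout: Orange Transcreener ADP2 tracer (4 nM) plus ADP antibody, read after 30 min at room temperature. Kinase step: 6.25 nM Clk4, 100 uM RS peptide, 1 uM ATP, pH 7.5, 1 h.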

[12] = Primary qHTS for small molecule stabilizers of the endoplasmic reticulum resident proteome: Secreted ER Calcium Modulated Protein (SERCaMP) assay (AID 1508630); further: on the % scale 0 is the no-effect control and ±100 the full control effect
How it was run: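 The SH-SY5Y reporter protocol was run at 3 concentrations up to 38.3 uM (primary) or 11 concentrations (follow-up): 16 h compound, 100 nM thapsigargin for 4 h, then extracellular luciferase luminescence.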

[13] = AP1 Signaling Pathway (AID 357; active means well fitted curve in either direction with a large enough effect, not every such curve was filed as active); details: ME-180 AP-1-bla reporter, EGF-induced, beta-lactamase ratio, 5 h; at 7.69 µM (top of the series) unless noted
How it was run: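 Read-out was the 460nm/530nm emission ratio (excitation 405nm) after CCF4 loading for 2.5 hours at room temperature. Cells carried an AP-1-driven beta-lactamase reporter, were stimulated with EC50 EGF plus compound for 5 hours, and AC50 values came from titrations.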

[14] = target: 3',5'-cyclic-AMP phosphodiesterase 4B (Homo sapiens) (UniProt Q07343); assay: qHTS Assay for Inhibitors of PDE-IV (AID 607; active means well fitted activation curve with a large enough effect in the main read-out, with a control signal flat, not every such curve was filed as active; further: % of control where 0% means no effect)
3',5'-cyclic-AMP phosphodiesterase 4B (Homo sapiens), sequence (Q07343 whole entry, looked up): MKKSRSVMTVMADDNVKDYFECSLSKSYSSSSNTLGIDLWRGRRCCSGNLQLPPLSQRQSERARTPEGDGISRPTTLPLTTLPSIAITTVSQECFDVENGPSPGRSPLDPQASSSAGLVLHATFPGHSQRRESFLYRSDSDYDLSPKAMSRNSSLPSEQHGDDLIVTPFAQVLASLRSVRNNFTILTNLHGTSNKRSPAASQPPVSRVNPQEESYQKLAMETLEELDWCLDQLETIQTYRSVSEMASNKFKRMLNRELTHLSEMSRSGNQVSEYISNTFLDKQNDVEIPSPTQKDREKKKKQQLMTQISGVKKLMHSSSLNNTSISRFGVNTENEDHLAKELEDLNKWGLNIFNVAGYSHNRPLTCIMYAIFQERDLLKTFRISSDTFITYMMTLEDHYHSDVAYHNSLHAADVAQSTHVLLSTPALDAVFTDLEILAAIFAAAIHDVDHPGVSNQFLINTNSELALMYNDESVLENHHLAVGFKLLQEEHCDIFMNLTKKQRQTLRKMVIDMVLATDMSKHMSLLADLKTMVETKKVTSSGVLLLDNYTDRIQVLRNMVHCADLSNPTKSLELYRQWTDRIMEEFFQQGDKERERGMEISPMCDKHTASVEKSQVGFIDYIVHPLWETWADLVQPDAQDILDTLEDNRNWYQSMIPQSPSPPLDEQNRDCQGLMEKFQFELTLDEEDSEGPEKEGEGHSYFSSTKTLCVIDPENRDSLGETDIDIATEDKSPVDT
How it was run: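 Cell-based read-out of cAMP via a modified cyclic nucleotide-gated channel and membrane potential dye (535/590 nm) in HEK293 cells expressing PDE4 endogenously. Compounds tested up to 22.9 uM final; 100 uM RO 20-1724 reference.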

[15] = target: Ubiquitin carboxyl-terminal hydrolase 1 (Homo sapiens) (UniProt O94782); assay: Inhibitors of USP1/UAF1: Pilot qHTS (AID 504865);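 further: rhodamine fluorescence freed from ubiquitin-rhodamine substrate followed over time; top concentration of the series differs between compounds; on the % scale 0 is the no-effect control and ±100 the full control effect; nearly all actives have a fitted effect of over 35% in size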
Ubiquitin carboxyl-terminal hydrolase 1 (Homo sapiens), sequence (O94782 whole entry, looked up): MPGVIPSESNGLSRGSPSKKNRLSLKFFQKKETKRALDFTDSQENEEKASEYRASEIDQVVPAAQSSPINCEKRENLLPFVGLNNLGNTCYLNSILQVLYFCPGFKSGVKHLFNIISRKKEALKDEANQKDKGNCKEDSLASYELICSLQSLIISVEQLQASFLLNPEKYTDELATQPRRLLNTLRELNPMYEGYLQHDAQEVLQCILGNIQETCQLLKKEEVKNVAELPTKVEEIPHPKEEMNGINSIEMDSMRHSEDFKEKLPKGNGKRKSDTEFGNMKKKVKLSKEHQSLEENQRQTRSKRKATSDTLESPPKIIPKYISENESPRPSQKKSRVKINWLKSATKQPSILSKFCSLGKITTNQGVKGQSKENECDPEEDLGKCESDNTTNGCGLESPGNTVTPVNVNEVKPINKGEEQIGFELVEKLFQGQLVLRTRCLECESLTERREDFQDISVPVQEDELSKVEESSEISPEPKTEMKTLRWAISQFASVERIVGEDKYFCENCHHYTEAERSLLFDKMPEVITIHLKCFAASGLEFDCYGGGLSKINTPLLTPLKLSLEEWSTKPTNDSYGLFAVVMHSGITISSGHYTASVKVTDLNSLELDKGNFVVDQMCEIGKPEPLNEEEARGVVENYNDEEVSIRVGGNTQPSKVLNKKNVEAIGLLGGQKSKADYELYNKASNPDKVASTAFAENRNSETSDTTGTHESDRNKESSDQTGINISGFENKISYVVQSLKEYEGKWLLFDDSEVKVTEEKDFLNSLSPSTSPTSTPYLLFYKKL
How it was run: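 1nM USP1/UAF1 + cpd, 15 min RT; start w/ Ub-Rho 150nM final; kinetic FL 480/540 nm, 6 reads q60 s. Buffer 50mM HEPES pH 7.8, 0.5mM EDTA, 1mM TCEP, 0.01% Tween-20, 0.1 mg/ml BSA.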

[16] = target: Cytochrome P450 1A2 (Homo sapiens) (UniProt P05177); assay: p450-cyp1a2 (AID 410; calls by dose curve; further: potency means the concentration at half of the fitted maximal effect)
Cytochrome P450 1A2 (Homo sapiens), sequence (P05177 whole entry, looked up): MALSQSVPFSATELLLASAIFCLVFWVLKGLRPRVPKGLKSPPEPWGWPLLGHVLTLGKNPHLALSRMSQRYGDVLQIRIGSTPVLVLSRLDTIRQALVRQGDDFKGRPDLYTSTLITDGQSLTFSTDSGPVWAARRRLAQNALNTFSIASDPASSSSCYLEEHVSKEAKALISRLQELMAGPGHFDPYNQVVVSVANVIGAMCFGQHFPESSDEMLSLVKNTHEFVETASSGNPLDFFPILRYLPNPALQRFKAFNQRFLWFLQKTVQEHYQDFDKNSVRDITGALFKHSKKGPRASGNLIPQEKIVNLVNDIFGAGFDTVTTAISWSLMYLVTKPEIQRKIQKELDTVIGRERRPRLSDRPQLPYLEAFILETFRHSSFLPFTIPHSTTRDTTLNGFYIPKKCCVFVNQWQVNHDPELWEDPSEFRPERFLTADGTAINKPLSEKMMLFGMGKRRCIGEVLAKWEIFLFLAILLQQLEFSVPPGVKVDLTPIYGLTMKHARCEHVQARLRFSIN
How it was run: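 O-Demethylation of luciferin 6' methyl ether by human CYP1A2 is monitored as luciferase luminescence. Substrate sits at Km (100uM); enzyme is 20nM. Values are scaled to 57 uM furafylline as maximal inhibition.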

[17] = qHTS Assay for Identification of Small Molecule Agonists for Hypoxia Response Element Signaling Pathway (AID 914; active means well fitted activation curve with a large enough effect in the signal ratio, with a control signal flat, not every such curve was filed as active; the % refers to the signal ratio; further: potency means the concentration at half of the fitted maximal effect); details: ME-180 (cervical carcinoma) HRE-bla reporter, beta-lactamase ratio, CoCl2, 17 h; activation: stronger effect = higher value
How it was run: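 HRE-bla ME-180 assay for agonist-like enhancement of an EC50 CoCl2 stimulus: 17 h at 37 degrees Celsius, CCF4 for 2.5 h, ratiometric 460/530 nm signal converted to %Activity and fitted to AC50.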

[18] = measured here: cell count channel max response
[19] = measured here: lipid channel max response

COc1cccc(-c2cncnc2Nc2ccc(F)cc2)c1
active: Potency [7] 0.794 µM | Potency [9] 0.398 µM
18.7%: max response [10, 19]
inactive: Potency [1] > 11.4 µM | activity change, negative = inhibition [2] 13.9% | activity, negative = inhibition [3] -10.1% | Potency [4] > 46 µM | Potency [5] > 46 µM | outcome [6] | Potency [8] | activity change, negative = inhibition [10] 9.47% | Potency [11] | Potency [12]
6.55%: max response [10, 18]

COc1ccc(-c2nc3cnc(Nc4cccc(OC)c4)nc3n(C)c2=O)cc1
2.92%: max response [10, 19]
2.29%: max response [10, 18]
inactive: Potency [1] > 11.4 µM | activity change, negative = inhibition [13] -11.9% | activity change, negative = inhibition [2] -14.3% | activity, negative = inhibition [3] 0.85% | Potency [4] > 9.22 µM | Potency [5] > 46 µM | outcome [6] | Potency [14] | activity change, negative = inhibition [10] 1.51% | Potency [11] | Potency [15] | Potency [12]

CN(C)Cc1ccccc1-c1cncnc1Nc1ccncc1
13.6%: max response [10, 18]
17.6%: max response [10, 19]
inactive: Potency [1] > 11.4 µM | activity change, negative = inhibition [13] -25.5% | activity change, negative = inhibition [2] 10.2% | activity, negative = inhibition [3] 5.07% | Potency [4] > 46 µM | Potency [5] > 46 µM | outcome [6] | Potency [14] | activity change, negative = inhibition [10] 4.9% | Potency [11] | Potency [15] | Potency [12]

COCCNc1ccnc(-c2ccccc2C(F)(F)F)n1
29.2%: max response [10, 19]
inactive: Potency [1] > 11.4 µM | activity change, negative = inhibition [2] 9.65% | activity, negative = inhibition [3] 8.97% | Potency [4] > 46 µM | Potency [5] > 46 µM | outcome [6] | Potency [14] | activity change, negative = inhibition [10] 3.61% | Potency [11] | Potency [15] | Potency [12]
active: Potency [16] 20 µM
25.6%: max response [10, 18]

Cc1noc(C)c1-c1ccc2ncnc(NCc3cccnc3)c2c1
10.5%: max response [10, 18]
active: Potency [16] 0.316 µM | Potency [7] 2.51 µM | Potency [9] 0.02 µM | Potency [17] 3.16 µM | Potency [11] 0.794 µM
inactive: Potency [1] > 11.4 µM | activity change, negative = inhibition [13] 26.4% | Potency [4] > 46 µM | Potency [5] > 46 µM | outcome [6] | Potency [14] | Potency [8] | activity change, negative = inhibition [10] -3.3% | Potency [15] | Potency [12]
6%: max response [10, 19]

COc1ccc(-n2c(=O)cnc3cnc(N4CCN(C)CC4)nc32)cc1
19.5%: max response [10, 19]
18.4%: max response [10, 18]
inactive: Potency [1] > 11.4 µM | activity change, negative = inhibition [13] -6.82% | activity change, negative = inhibition [2] -9.46% | activity, negative = inhibition [3] 2.91% | Potency [4] > 9.22 µM | Potency [5] > 46 µM | outcome [6] | Potency [14] | activity change, negative = inhibition [10] 2.82% | Potency [11] | Potency [15] | Potency [12]
